Screens: PubChem, Broad Institute
The list is not random: actives were taken first. Their share in the collection is about 6.7%.
T cruzi growth-1: T. cruzi proliferation inhibition. T. cruzi beta-gal in NIH3T3, GalScreen luminescence, 90 h. inhibition, % at 8.34 µM. 77,000 tested, 5.9% active;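 active = mean inhibition above about 93%, with at least 55% of replicates each passing it, limit read from the data, passing the limit was not always enough; inconclusive = only one of those two conditions holds; inactive = neither condition holds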
C diff HTS: C. difficile growth inhibition; Clostridium difficile clinical isolate growth, OD600, 24 h; hits give low values; growth activity, negative = inhibition, % at 16 µg/mL (by protocol); 86,000 tested, 0.25% active;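 active = mean growth activity at or below -80% and every replicate also at or below -80%; inconclusive = mean at or below -80% but some replicate above -80%; inactive = mean growth activity above -80%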;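 also: 0% = DMSO wells and -100% = levofloxacin 16 µg/mL wells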
Pf Dd2 growth: P. falciparum Dd2 growth inhibition | SYBR Green, 72 h; hits give low values | activity change, % at 10 µM | 94,000 tested, 2.3% active | AID 1159554; in the data active = activity change below about -80%; inconclusive = no clear call, values can overlap the other calls
T cruzi growth-2: blocks T. cruzi growth in NIH3T3 host cells; 5,600 tested, 72% active; AID 651739; inhibition, % at 8.35 µM; T. cruzi beta-gal in NIH3T3, GalScreen luminescence, 90 h; shares compounds with T cruzi growth-1;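 active = mean replicate inhibition above about 95% and at least 55% of replicates individually reaching it, limit read from the data; inconclusive = only one of the two criteria is met; inactive = neither criterion is met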
T cruzi growth-3: inhibitors of T. cruzi proliferation | inhibition, % at 2.09 µM | shares compounds with T cruzi growth-1 | AID 651740 | T. cruzi beta-gal in NIH3T3, GalScreen luminescence, 90 h | 5,600 tested, 21% active;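 active = mean inhibition above about 95%, with at least 55% of replicates also reaching it, limit read from the data; inconclusive = meets just one of the two conditions; inactive = meets neither condition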;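 also: plate controls were neutral control median for no effect and positive control median for full effect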
3T3 cytotox: cytotoxicity in mouse NIH/3T3 fibroblasts; 5,600 tested, 14% active; AID 651742; cytotoxicity (signal decrease), % at 8.35 µM; shares compounds with T cruzi growth-1; NIH/3T3 viability, CellTiter-Glo ATP luminescence, 90 h;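 active = mean signal decrease across replicates above about 35% based on untreated-well scatter, with enough replicates individually passing, limit read from the data; inconclusive = no rule stated though some were filed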;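 also: 0% = median of neutral control wells and 100% = median of positive control wells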
3T3 cytotox 2: NIH/3T3 (mouse) viability loss | shares compounds with T cruzi growth-1 | NIH/3T3 viability, CellTiter-Glo ATP luminescence, 90 h | inhibition, % at 24.9 µM | 5,600 tested, 56% active | AID 651744;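 active = mean loss of cell viability signal at or above a set limit, and enough replicates individually reaching it; inconclusive = meets only the mean limit or only the replicate share; inactive = meets neither condition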;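 also: 0% = median of neutral control wells and 100% = median of positive control wells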
An asterisk follows results filed as active; ? = inconclusive; . = no result shown.

SMILES	T cruzi growth-1	C diff HTS	Pf Dd2 growth	T cruzi growth-2	T cruzi growth-3	3T3 cytotox	3T3 cytotox 2
CN(C)CC(=O)N1[C@H](CO)[C@@H](c2ccc(C#CC3CCCC3)cc2)[C@@H]1C#N	9	6	6	.	.	.	.
CCCC#Cc1ccc([C@@H]2[C@@H](CO)N3CCCCN(C(=O)NC4CCCC4)C[C@@H]23)cc1	86	12	18	.	.	.	.
COc1ccccc1C#Cc1ccc2c(c1)O[C@H](CN(C)Cc1cccnc1)[C@H](C)CN([C@@H](C)CO)S2(=O)=O	.	12	-32	.	.	.	.
CNC[C@H]1Oc2c(NS(=O)(=O)c3ccccc3)cccc2C(=O)N([C@H](C)CO)C[C@H]1C	.	-1	15	.	.	.	.
Cc1ccccc1S(=O)(=O)N1CC[C@H]2[C@@H](CO)N(C)c3ccc(Br)cc3[C@H]21	69	-6	-58	.	.	.	.
CNC(=O)C[C@H]1CC[C@@H]2[C@H](COc3ccc(NS(=O)(=O)c4ccccc4C)cc3C(=O)N2C)O1	27	-2	-6	.	.	.	.
CC(C)C#Cc1ccc2c(c1)O[C@@H](CN(C)Cc1ccccc1)[C@@H](C)CN([C@@H](C)CO)S2(=O)=O	106*	13	-56	101*	95	21	103*
O=S(=O)(N[C@H]1CC[C@@H](CCn2cc(C3(O)CCCC3)nn2)O[C@H]1CO)c1ccccc1	-18	-1	-17	.	.	.	.
CO[C@@H](CN(C)S(=O)(=O)c1ccc(C)cc1)[C@@H](C)CN(Cc1ccccc1Cl)[C@@H](C)CO	64	.	-38	.	.	.	.
COc1ccccc1-c1ccc2c(c1)O[C@@H](CN(C)S(=O)(=O)c1ccc(F)cc1)[C@@H](C)CN([C@@H](C)CO)S2(=O)=O	103*	5	-73	109*	90	50*	45*
Cc1cccc(S(=O)(=O)N2C[C@@H](O)COC[C@@H]3O[C@H](CC(=O)Nc4ccc(-c5ccccc5)cc4)CC[C@H]32)c1	119*	14	-62	107*	74	?	41*
Cc1ccccc1S(=O)(=O)N1CCCCN2[C@H](C1)[C@H](c1ccc(-c3cncnc3)cc1)[C@@H]2CO	102*	11	-1	100*	19	12	24
C[C@@H]1CCCCO[C@H](CN(C)S(=O)(=O)c2ccc(Cl)cc2)[C@@H](C)CN([C@H](C)CO)C(=O)c2cc(NC(=O)NC3CCCCC3)ccc2O1	27	7	.	.	.	.	.
COc1ccc2c3c([nH]c2c1)[C@@H](CO)N(CC1CCOCC1)CC31CN(C(=O)C2CC2)C1	.	3	10	.	.	.	.
C[C@H](CO)N1C[C@H](C)[C@@H](CN(C)Cc2ccc(Cl)c(Cl)c2)Oc2ccc(NC(=O)CCC(F)(F)F)cc2C1=O	81	-12	12	.	.	.	.
C[C@@H]1CN([C@H](C)CO)S(=O)(=O)c2ccc(-c3ccncc3)cc2O[C@H]1CN(C)Cc1ccncc1	100	6	-43	.	.	.	.
O=C(Nc1cccc(Cl)c1)N[C@@H]1CC[C@H](CCNC(=O)C2CC2)O[C@H]1CO	.	-3	-2	.	.	.	.
O=S(=O)(c1ccccc1)N1C[C@@H]2[C@H](c3ccccc31)[C@H](CO)N2Cc1ccc(F)cc1	94	-1	-8	.	.	.	.
C[C@H](CO)N1C[C@H](C)[C@@H](CN(C)Cc2ccc(Oc3ccccc3)cc2)Oc2ccc(NC(=O)Nc3ccc4c(c3)OCO4)cc2C1=O	?	16	-25	111*	-24	15	-2
CN1C(=O)c2cc(NC(=O)c3ccc(F)c(F)c3)ccc2OC[C@@H]2O[C@@H](CC(=O)N[C@H]3CCN(Cc4ccccc4)C3)CC[C@@H]21	101*	.	.	106*	68	3	10
CCCN(C)C[C@H]1Oc2cc(C#Cc3ccccc3OC)ccc2S(=O)(=O)N([C@@H](C)CO)C[C@H]1C	97*	5	-63	106*	80	7	105*
C[C@H](CO)N1C[C@H](C)[C@@H](CN(C)S(=O)(=O)c2ccccc2)Oc2c(NC(=O)c3nc4ccccc4s3)cccc2C1=O	69	5	-28	.	.	.	.
Cc1noc(C)c1NC(=O)N[C@@H]1CC[C@@H](CCNC(=O)C2CCOCC2)O[C@H]1CO	48	.	23	.	.	.	.
C[C@H](CO)N1C[C@H](C)[C@@H](CN(C)C(=O)Nc2cc(F)ccc2F)Oc2cc(C#CC3CCCC3)ccc2S1(=O)=O	.	0	-2	.	.	.	.
Cc1ccc(-c2ccc3c(c2)O[C@H](CN(C)Cc2ccccn2)[C@@H](C)CN([C@@H](C)CO)S3(=O)=O)cc1	117*	0	-55	103*	68	83*	104*
SMILES	T cruzi growth-1	C diff HTS	Pf Dd2 growth	T cruzi growth-2	T cruzi growth-3	3T3 cytotox	3T3 cytotox 2
CC(C)NC(=O)N(C)C[C@@H]1Oc2ncc(C#Cc3ccccc3F)cc2C(=O)N([C@@H](C)CO)C[C@H]1C	102*	-9	-50	81	48	32	61*
CC(C)NC(=O)N(C)C[C@@H]1Oc2cc(C#C[C@H](C)O)ccc2S(=O)(=O)N([C@H](C)CO)C[C@H]1C	.	2	15	.	.	.	.
OC[C@@H]1[C@H](c2ccc(-c3ccccc3F)cc2)[C@@H]2CN(Cc3cncnc3)CCCCN12	110*	-9	13	88	82	-20	50*
C[C@H](CO)N1C[C@H](C)[C@@H](CN(C)Cc2ccccc2F)Oc2cc(C3=CCCC3)ccc2S1(=O)=O	?	14	-19	97*	52	-7	105*
C[C@@H]1CCCCO[C@@H](CN(C)S(=O)(=O)c2cn(C)cn2)[C@H](C)CN([C@H](C)CO)C(=O)c2cc(NS(C)(=O)=O)ccc2O1	33	5	40	.	.	.	.
Cc1ccc(-c2ccc3c(c2)O[C@H](CN(C)Cc2cncnc2)[C@@H](C)CN([C@H](C)CO)S3(=O)=O)cc1	102*	6	-52	102*	77	42*	65*
C[C@@H]1CCCCO[C@H](CN(C)S(=O)(=O)c2ccc(F)cc2)[C@@H](C)CN([C@H](C)CO)C(=O)c2cc(NS(=O)(=O)c3ccc(F)cc3)ccc2O1	8	-4	-37	.	.	.	.
COc1ccc(CN(C)C[C@@H]2OCCCC[C@H](C)Oc3ccc(NC(=O)Nc4ccc(F)cc4)cc3C(=O)N([C@@H](C)CO)C[C@@H]2C)cc1	73	6	?	.	.	.	.
CCCNC(=O)[C@H]1[C@H](CO)[C@H]2Cn3c(cccc3=O)[C@H]2N1CC1CCCCC1	10	-1	6	.	.	.	.
CCCNC(=O)N(C)C[C@H]1Oc2ncc(C3=CCCC3)cc2C(=O)N([C@H](C)CO)C[C@H]1C	.	1	29	.	.	.	.
CN(C)C(=O)C[C@@H]1CC[C@H]2[C@H](COc3ccc(NC(=O)c4ccc(F)cc4)cc3C(=O)N2C)O1	-57	-6	.	.	.	.	.
C[C@@H]1CCCCO[C@H](CN(C)CC2CCCCC2)[C@@H](C)CN([C@H](C)CO)C(=O)c2cc(NC(=O)Nc3ccc4c(c3)OCO4)ccc2O1	97*	6	-67	109*	112*	12	83*
